“And” between values parts separate entries of the source, which are not always exact repeats. Identical values can stand only once. Inconclusive results are not listed. The source made the active and inactive calls. Unless noted, calls follow the shape of the dose curve; as a rule, active = well fitted curve in the direction sought with a large enough effect; inconclusive = small, poorly fitted or top-dose-only effect, or another doubt; inactive = no such curve, though single readings can be large; an effect the other way counts as inactive or inconclusive.
What was measured:
[1] = tested on: Zika virus NS2B-NS3 protease; assay: Primary screen GU AMC qHTS for Zika virus inhibitors (AID 1347154);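 also: 0% = no-inhibitor control and -100% = no-enzyme control; nearly all actives have a fitted effect of over 70% in size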
Outline: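 Unlinked Zika NS2B hydrophilic domain–NS3 protease complex at 25 nM in 10 mM Tris-HCl pH 8.0, 0.01% Tween 20, with an AMC peptide substrate. Fluorescence change (340/450 nm) over 15 min at room temperature, normalized to controls, fitted to 4-parameter Hill.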

[2] = Confirmatory qHTS for small molecule stabilizers of the endoplasmic reticulum resident proteome: Secreted ER Calcium Modulated Protein (SERCaMP) assay (AID 1508628); also: nearly all actives have a fitted effect of over 40% in size; also: potency is read from the fitted curve at half-maximal effect
Outline: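 SH-SY5Y cells stably expressing GLuc-SERCaMP, treated 16 h with compound (primary 1.53, 7.67, 38.3 uM; confirmation 11 concentrations, up to 76.6 uM), then 100 nM thapsigargin for 4 h. Secreted Gaussia luciferase in medium read by coelenterazine luminescence.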

[3] = biological target: Cytochrome P450 1A2 (Homo sapiens) (UniProt P05177); assay: p450-cyp1a2 (AID 410; calls by dose curve; also: potency is read from the fitted curve at half-maximal effect;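 as to activity change, negative = inhibition: -100% = full effect of reference inhibitor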)
Sequence of Cytochrome P450 1A2 (Homo sapiens) (P05177 whole entry, looked up): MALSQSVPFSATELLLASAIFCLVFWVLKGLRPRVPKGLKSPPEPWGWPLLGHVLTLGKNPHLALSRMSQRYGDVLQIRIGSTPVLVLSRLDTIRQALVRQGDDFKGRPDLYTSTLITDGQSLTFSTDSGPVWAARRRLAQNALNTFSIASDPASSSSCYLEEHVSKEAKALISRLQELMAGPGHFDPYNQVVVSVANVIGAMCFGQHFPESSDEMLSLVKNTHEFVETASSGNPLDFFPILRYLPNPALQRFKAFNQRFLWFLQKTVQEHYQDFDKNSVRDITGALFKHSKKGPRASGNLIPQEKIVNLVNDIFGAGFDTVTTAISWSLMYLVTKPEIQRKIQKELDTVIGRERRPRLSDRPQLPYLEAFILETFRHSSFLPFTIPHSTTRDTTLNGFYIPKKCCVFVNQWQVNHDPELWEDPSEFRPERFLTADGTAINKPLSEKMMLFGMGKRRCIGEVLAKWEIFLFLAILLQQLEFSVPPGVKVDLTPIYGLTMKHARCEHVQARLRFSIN
Outline: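 20nM CYP1A2 with 100uM Luciferin-ME (at Km) in 100mM KPO4; compound preincubated 10 min, NADPH regeneration added, 60 min at room temperature. Luciferin quantified by luminescence after detection reagent; normalized to 57 uM furafylline.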

[4] = biological target: Glucocorticoid receptor (Homo sapiens) (UniProt P04150); assay: GR-GFP Redistribution (AID 450;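 active = compounds whose dose series gives a full or clear partial fitted curve of increased nuclear translocation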; also: potency is read from the fitted curve at half-maximal effect); conditions: U2OS GR-GFP nuclear translocation, laser cytometry, 2 h
Sequence of Glucocorticoid receptor (Homo sapiens) (P04150 whole entry, looked up, the tested form may be a part): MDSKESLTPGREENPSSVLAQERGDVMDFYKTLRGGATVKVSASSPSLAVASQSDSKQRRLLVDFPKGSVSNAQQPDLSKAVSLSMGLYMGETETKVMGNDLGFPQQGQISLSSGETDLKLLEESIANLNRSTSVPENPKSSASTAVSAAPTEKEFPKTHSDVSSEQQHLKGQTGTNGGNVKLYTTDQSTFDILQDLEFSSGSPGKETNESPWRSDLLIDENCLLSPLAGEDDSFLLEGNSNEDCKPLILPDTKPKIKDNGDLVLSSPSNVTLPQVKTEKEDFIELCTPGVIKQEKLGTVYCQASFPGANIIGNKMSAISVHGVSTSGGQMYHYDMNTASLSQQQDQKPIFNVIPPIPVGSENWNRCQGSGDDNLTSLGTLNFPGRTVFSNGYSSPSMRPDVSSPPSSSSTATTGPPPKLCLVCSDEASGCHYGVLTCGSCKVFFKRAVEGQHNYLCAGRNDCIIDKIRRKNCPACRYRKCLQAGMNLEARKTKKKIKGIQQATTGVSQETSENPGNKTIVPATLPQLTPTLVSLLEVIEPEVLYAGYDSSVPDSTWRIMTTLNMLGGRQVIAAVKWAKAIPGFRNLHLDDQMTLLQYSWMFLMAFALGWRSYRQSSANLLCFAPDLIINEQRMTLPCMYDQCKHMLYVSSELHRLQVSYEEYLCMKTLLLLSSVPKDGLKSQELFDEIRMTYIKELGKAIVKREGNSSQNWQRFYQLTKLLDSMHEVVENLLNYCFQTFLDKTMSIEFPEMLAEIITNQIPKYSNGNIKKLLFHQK

[5] = biological target: Glucocorticoid receptor (Homo sapiens) (UniProt P04150); assay: GR-EFC Redistribution (AID 451; calls by dose curve; also: potency is read from the fitted curve at half-maximal effect); conditions: CHO-K1 GR-EFC translocation, beta-gal luminescence, 2 h
Outline: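 CHO-K1 cells expressing nuclear EA and GR-ED fragments of b-gal; compounds titrated up to 46 uM final, 2 h at 37 C. GR nuclear translocation read as complemented b-gal luminescence after 1 h RT detection.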

[6] = biological target: Mitogen-activated protein kinase 10 (Mus musculus) (UniProt Q61831); assay: JNK3 AlphaScreen Assay (AID 530; active = well fitted curve in either direction with a large enough effect, not every such curve was filed as active;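 also: kinase came from lysate of stimulated human HepG2 cells; signal reports phosphorylation of biotinylated GST-cJun 1-79 at Ser73 with 10 µM ATP; % is scaled to controls: 0 for no effect and ±100 for the full control effect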)
Outline: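 Pre-activated (IL-1β/TNFα) JNK3 in HepG2 lysates phosphorylates biotin-GST-cJun(1-79), 10 uM ATP; anti-phospho-cJun(Ser73) AlphaScreen read at room temperature, pH 7.6 Tris buffer. Compounds pre-incubated 15 min as titrations.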

[7] = biological target: 3',5'-cyclic-AMP phosphodiesterase 4B (Homo sapiens) (UniProt Q07343); assay: qHTS Assay for Inhibitors of PDE-IV (AID 607; active = well fitted activation curve with a large enough effect in the main read-out, with a control signal flat, not every such curve was filed as active; also: % of control where 0% means no effect)
Sequence of 3',5'-cyclic-AMP phosphodiesterase 4B (Homo sapiens) (Q07343 whole entry, looked up): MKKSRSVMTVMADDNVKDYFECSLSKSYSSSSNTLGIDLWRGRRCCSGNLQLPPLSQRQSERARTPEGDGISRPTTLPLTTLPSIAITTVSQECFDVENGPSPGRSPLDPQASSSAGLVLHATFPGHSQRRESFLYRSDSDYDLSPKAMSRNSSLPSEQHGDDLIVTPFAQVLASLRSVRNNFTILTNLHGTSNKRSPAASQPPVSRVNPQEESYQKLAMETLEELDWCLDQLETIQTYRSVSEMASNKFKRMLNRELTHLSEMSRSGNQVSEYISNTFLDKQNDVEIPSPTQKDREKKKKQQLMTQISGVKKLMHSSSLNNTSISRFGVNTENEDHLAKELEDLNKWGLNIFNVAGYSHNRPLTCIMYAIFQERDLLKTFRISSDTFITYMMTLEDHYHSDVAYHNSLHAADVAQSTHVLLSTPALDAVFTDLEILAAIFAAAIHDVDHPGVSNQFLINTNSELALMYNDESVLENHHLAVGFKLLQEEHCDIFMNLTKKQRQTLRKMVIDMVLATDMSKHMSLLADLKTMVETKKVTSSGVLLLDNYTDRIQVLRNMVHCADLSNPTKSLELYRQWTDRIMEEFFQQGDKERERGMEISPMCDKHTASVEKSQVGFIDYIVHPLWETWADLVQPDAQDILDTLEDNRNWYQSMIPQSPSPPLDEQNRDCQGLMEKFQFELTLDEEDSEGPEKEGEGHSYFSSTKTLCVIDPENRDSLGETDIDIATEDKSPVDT
Outline: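 ACTOne HEK293 cells carry a modified cAMP-gated CNG channel and express endogenous PDE4; plated 1000 cells/well, compounds up to 22.9 uM final. Membrane-potential dye fluorescence (ex 535/em 590) was read; parental cells received 10 uM forskolin + 100 uM RO 20-1724.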

[8] = biological target: Cytochrome P450 2C9 (Homo sapiens) (UniProt P11712); assay: qHTS Assay for Inhibitors and Substrates of Cytochrome P450 2C9 (AID 883); also: % is scaled to controls: 0 for no effect and ±100 for the full control effect; nearly all actives have a fitted effect of over 60% in size
Sequence of Cytochrome P450 2C9 (Homo sapiens) (P11712 whole entry, looked up): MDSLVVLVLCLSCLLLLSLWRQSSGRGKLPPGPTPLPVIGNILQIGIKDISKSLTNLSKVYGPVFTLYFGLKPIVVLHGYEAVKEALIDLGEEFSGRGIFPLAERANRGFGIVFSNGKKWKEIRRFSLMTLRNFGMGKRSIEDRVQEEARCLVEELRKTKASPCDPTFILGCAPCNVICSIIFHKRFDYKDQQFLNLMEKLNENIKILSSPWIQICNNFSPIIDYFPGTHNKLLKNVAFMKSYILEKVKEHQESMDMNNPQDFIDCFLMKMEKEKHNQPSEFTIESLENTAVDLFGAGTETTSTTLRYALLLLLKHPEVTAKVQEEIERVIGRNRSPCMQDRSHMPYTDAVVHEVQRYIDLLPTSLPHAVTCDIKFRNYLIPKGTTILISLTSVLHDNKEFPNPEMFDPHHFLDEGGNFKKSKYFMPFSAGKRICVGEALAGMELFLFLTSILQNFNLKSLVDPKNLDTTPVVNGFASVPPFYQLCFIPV
Outline: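 Signal: luciferase luminescence reporting luciferin produced by CYP2C9. Conditions: 10nM enzyme, Luciferin-H 100uM at KM, 25mM KPO4, 37C, 60 min NADPH-driven reaction. Reference: 57uM sulphaphenazole as 100% inhibition.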

[9] = biological target: Ubiquitin carboxyl-terminal hydrolase 1 (Homo sapiens) (UniProt O94782); assay: Inhibitors of USP1/UAF1: Pilot qHTS (AID 504865);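 also: rhodamine fluorescence freed from ubiquitin-rhodamine substrate followed over time; top concentration of the series differs between compounds; % is scaled to controls: 0 for no effect and ±100 for the full control effect; nearly all actives have a fitted effect of over 35% in size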
Sequence of Ubiquitin carboxyl-terminal hydrolase 1 (Homo sapiens) (O94782 whole entry, looked up): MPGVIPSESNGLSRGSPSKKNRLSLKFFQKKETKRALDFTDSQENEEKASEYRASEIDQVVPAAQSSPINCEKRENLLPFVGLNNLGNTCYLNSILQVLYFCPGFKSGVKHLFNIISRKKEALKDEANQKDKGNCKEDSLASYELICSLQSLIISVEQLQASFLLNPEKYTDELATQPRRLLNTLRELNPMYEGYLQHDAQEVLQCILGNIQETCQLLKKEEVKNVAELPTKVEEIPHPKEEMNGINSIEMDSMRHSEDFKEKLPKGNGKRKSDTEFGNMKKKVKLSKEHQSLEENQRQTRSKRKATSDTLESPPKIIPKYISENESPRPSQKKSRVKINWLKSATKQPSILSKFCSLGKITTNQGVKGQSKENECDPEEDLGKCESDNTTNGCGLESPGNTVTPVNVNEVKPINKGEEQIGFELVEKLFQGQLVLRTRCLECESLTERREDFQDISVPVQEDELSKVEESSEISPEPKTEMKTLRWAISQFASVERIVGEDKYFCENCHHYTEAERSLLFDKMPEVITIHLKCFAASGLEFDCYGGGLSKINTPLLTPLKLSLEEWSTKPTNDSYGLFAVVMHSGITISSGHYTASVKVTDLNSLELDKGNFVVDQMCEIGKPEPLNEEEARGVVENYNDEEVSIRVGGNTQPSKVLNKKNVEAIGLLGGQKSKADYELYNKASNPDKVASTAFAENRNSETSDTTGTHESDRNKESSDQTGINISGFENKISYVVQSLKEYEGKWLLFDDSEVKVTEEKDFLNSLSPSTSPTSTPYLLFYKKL
Outline: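 USP1/UAF1 complex at 1 nM preincubated 15 min at room temperature with compound, then Ub-Rho substrate added at 150 nM final. Fluorescence (480/540 nm) read kinetically in 50 mM HEPES pH 7.8, 0.5 mM EDTA, 1 mM TCEP, 0.1 mg/ml BSA, 0.01% Tween-20.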

[10] = biological target: DNA dC->dU-editing enzyme APOBEC-3G (Homo sapiens) (UniProt Q9HC16); assay: qHTS for inhibitors of Vif-A3G interactions: Validation (AID 588379); also: 0% is about no effect
Sequence of DNA dC->dU-editing enzyme APOBEC-3G (Homo sapiens) (Q9HC16 whole entry, looked up): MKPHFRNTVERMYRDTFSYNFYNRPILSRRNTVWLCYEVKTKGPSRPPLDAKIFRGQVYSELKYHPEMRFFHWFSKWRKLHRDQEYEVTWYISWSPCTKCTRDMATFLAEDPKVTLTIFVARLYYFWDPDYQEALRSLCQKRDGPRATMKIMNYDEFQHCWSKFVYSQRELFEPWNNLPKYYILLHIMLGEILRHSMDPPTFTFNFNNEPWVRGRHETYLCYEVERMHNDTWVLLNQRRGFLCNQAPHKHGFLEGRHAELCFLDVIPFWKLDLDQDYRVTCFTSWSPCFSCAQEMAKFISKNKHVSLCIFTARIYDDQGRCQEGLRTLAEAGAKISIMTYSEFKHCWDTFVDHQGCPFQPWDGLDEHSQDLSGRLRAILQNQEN
Outline: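 HeLa cells stably expressing Vif and A3G-eYFP, 700 cells/well, incubated overnight at 37 deg C, then exposed to compound overnight at 37 deg C. Inhibition of Vif-mediated degradation read as increased yellow fluorescence (Ex 488/Em 500-530) by laser-scanning cytometry.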

[11] = Counterscreen qHTS for small molecule stabilizers of the endoplasmic reticulum resident proteome: GLuc-NoTag assay (AID 1508627);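 also: SH-SY5Y cells given compound then 100 nM thapsigargin to empty ER calcium; 0% = thapsigargin alone and -100% = DMSO vehicle control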
Outline: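 SH-SY5Y cells stably expressing constitutively secreted GLuc without SERCaMP tag, exposed to compound for 19 hr, then to 100 nM thapsigargin for 4 hr at 37C. Medium luciferase was read by coelenterazine luminescence without lysis.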

[12] = Cell Viability qHTS for small molecule stabilizers of the endoplasmic reticulum resident proteome (AID 1508629); conditions: cell viability counter-screen, 100 nM thapsigargin for final 4 h;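 also: compound exposure about 46 h in total before the viability read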; also: potency is read from the fitted curve at half-maximal effect;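 as to max response: human SH-SY5Y neuroblastoma cells carrying the GLuc-SERCaMP reporter; % is scaled to controls: 0 for no effect and ±100 for the full control effect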
[13] = biological target: Cytochrome P450 3A4 (Homo sapiens) (UniProt P08684); assay: qHTS Assay for Inhibitors and Substrates of Cytochrome P450 3A4 (AID 884); also: % is scaled to controls: 0 for no effect and ±100 for the full control effect; nearly all actives have a fitted effect of over 50% in size
Sequence of Cytochrome P450 3A4 (Homo sapiens) (P08684 whole entry, looked up): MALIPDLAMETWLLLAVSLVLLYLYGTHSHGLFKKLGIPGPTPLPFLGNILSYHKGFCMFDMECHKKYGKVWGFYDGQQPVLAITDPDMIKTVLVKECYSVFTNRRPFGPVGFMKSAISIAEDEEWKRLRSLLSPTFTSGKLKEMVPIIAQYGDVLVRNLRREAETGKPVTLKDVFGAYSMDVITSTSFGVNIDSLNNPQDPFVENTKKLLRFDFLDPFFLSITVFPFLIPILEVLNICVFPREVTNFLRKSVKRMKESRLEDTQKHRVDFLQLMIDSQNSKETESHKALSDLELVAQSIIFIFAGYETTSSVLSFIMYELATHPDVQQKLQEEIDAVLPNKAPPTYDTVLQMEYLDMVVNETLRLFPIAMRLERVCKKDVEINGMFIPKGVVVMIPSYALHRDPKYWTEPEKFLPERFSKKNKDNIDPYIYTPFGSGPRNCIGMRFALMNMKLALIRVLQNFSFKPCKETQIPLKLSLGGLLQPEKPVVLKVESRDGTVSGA
Outline: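 20 nM human CYP3A4 with 25 uM Luciferin-PPXE (at KM) in 200 mM KPO4, preincubated 10 min with compound; NADPH regeneration started a 60 min RT reaction. Luciferin detected by luminescence, normalized to 57 uM ketoconazole as full inhibition.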

[14] = biological target: Cytochrome P450 3A4 (Homo sapiens) (UniProt P08684); assay: qHTS Assay for Activators of Cytochrome P450 3A4 (AID 885); also: nearly all actives have a fitted effect of over 65% in size
Outline: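 20nM CYP3A4 + 25uM Luciferin-PPXE (=KM), 200mM KPO4; cpd 10 min RT; NADPH regen, 60 min RT; stop w/ detection buffer, 20 min; luminescence. Normalized to 57 uM ketoconazole.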

[15] = biological target: Cytochrome P450 2D6 (Homo sapiens) (UniProt P10635); assay: qHTS Assay for Inhibitors and Substrates of Cytochrome P450 2D6 (AID 891); also: potency is read from the fitted curve at half-maximal effect; nearly all actives have a fitted effect of over 60% in size
Sequence of Cytochrome P450 2D6 (Homo sapiens) (P10635 whole entry, looked up): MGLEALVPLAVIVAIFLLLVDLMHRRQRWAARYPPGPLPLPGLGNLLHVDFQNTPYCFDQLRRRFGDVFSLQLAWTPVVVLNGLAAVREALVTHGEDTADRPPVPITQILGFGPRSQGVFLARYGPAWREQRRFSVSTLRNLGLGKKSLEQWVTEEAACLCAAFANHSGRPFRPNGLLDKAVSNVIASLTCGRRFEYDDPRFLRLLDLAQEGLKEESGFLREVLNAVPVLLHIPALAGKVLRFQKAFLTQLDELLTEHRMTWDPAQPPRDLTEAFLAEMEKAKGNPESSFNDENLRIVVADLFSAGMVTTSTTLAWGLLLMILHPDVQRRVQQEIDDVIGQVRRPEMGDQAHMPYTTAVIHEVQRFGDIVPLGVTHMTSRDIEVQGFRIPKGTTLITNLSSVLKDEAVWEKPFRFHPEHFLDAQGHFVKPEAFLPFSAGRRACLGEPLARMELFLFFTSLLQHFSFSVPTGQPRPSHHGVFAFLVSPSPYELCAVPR
Outline: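 Human CYP2D6 (5 nM) with 30 uM Luciferin-ME EGE (at Km) in 100 mM KPO4, compound preincubated 10 min, then NADPH regeneration system for 60 min at room temperature. Luciferin read by luminescence; normalized to 1.43 uM quinidine.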

[16] = Confirmation and Secondary Assay for Modulators of Hemoglobin Beta Chain Splicing at IVS2 654 locus (AID 910);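 also: HeLa cells stably carrying EGFP split by mutant beta-globin IVS2-654 intron; % of control where 0% means no effect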
Outline: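 HeLa cells stably expressing EGFP interrupted by β-globin IVS2-654 intron, seeded overnight in Opti-MEM/2% FCS, then treated 2 days at 37 °C. Restored splicing read as total peak GFP intensity per well by laser scanning cytometry (488 nm excitation, 500–520 nm emission); 500 nM antisense PNA as control.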

[17] = Confirmation and Secondary Assay for Modulators of Hemoglobin Beta Chain Splicing at IVS2 705 locus (AID 930);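 also: HeLa cells stably expressing the EGFP-705 splicing reporter; GFP fluorescence per well restored by corrected splicing of the IVS2-705 intron in EGFP; % of control where 0% means no effect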
Outline: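 Per-well GFP, captured at 1 x 8 µm resolution with 488 nm excitation, served as the read-out for HeLa EGFP-705 cells incubated 2 days with test compound versus DMSO.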

[18] = qHTS Assay for Lipid Storage Modulators (AID 1519; calls by dose curve; as to activity change, negative = inhibition: % is scaled to controls: 0 for no effect and ±100 for the full control effect); conditions: Drosophila S3 cells, BODIPY lipid droplet/cell ratio, laser cytometry, cells loaded with oleic acid
Outline: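 Cells seeded at 5,000 per well were treated with compounds over a concentration series and loaded with oleic acid (400 uM, as added). Lipid droplet fluorescence (488 nm excitation, 500-530 nm channel) was read by laser-scanning cytometry and normalized to 20 uM Triacsin C.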

N=C(CC(O)COc1ccccc1-c1ccccc1)N1CCCCC1 (stereo unspecified)
inactive: Potency [1] | Potency [2]

C[C@@H](NCc1cc(Br)cc2[nH]c(=O)c(=O)[nH]c12)P(=O)(O)O
active: Potency [4] 0.264 µM
inactive: Potency [3] | Potency [5] > 46 µM | Potency [6] | Potency [7] | Potency [8] | Potency [9] | Potency [10] | Potency [1] | Potency [11] | Potency [2]

CC(C)ON(C(C(=O)NO)C(C)C)S(=O)(=O)c1ccc(-c2ccccc2)cc1 (stereo unspecified)
inactive: Potency [1] | Potency [11]
active: Potency [12] 12.6 µM

CCCCCCCCCCCCCCCC(=O)OC(CO)CO
inactive: Potency [13] | Potency [1] | Potency [11] | Potency [2]

COc1ccc(Cl)cc1N=Nc1ncc[nH]1
active: Potency [3] 0.631 µM | Potency [15] 2.51 µM | Potency [2] 35.5 µM
inactive: Potency [4] > 46 µM | Potency [5] > 46 µM | Potency [6] | Potency [14] | Potency [10] | Potency [1] | Potency [11]

NCCOB(c1ccccc1)c1ccccc1
-4.57% and 13.6%: max response ([18]; measured here: cell count channel max response)
active: Potency [3] 15.8 µM
-11.1% and 11.6%: max response ([18]; measured here: lipid channel max response)
inactive: Potency [4] > 46 µM | Potency [5] > 46 µM | Potency [6] | Potency [7] | Potency [14] | outcome [16] | outcome [17] | activity change, negative = inhibition ([18]; at 57.5 µM (top of the series)) -7.96% and -2.88% | Potency [9] | Potency [10] | Potency [1] | Potency [11] | max response [12] 2.88%

— PubChem BioAssay (NCATS)
